Columns and labels:
Assay in all cases: DAPPL (digital affinity profiling via proximity ligation, sequencing); 10 mM Tris-HCl pH 7.5, 50 mM NaCl, 1 mM DTT, 4% glycerol, room temperature, 30 min; GST-TFs on glutathione beads, 16-mer random dsDNA library, 0.1% formaldehyde crosslink after washing; high values mean tight binding
Conditions in all cases: protein: recombinant; tags: N-terminal GST; dsDNA, one strand shown
ELK1 = target: T1, ELK1 (Homo sapiens, UniProt P19419 1-428)
T1 sequence: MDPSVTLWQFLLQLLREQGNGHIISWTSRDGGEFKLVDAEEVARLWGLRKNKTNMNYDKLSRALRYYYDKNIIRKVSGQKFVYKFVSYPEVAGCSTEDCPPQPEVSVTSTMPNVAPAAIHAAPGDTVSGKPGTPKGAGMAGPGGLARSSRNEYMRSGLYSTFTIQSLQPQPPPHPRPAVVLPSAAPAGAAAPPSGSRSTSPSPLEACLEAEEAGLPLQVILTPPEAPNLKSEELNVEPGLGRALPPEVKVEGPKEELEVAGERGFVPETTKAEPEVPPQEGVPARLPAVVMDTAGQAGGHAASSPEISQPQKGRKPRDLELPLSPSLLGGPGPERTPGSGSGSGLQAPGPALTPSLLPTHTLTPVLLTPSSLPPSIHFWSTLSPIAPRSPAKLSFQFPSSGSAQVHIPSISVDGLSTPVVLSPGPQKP
Procedure, shortened: (§1)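 GST fusions of human transcription factors were expressed in yeast and captured with glutathione beads. Once given DNA barcodes and pooled alongside a tag-only sample, they were incubated for 30 min at room temperature with 200 nmole of a random double-stranded 16-mer DNA library in Tris/NaCl/DTT/glycerol buffer, then washed, crosslinked (0.1% formaldehyde), proximity-ligated, PCR-amplified and sequenced on an Illumina NextSeq500. The binding signal of each hexamer is its read frequency for a factor divided by its frequency for the tag-only sample.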

GABPA = target: T2, GABPA (Homo sapiens, UniProt Q06546 1-454)
T2 sequence: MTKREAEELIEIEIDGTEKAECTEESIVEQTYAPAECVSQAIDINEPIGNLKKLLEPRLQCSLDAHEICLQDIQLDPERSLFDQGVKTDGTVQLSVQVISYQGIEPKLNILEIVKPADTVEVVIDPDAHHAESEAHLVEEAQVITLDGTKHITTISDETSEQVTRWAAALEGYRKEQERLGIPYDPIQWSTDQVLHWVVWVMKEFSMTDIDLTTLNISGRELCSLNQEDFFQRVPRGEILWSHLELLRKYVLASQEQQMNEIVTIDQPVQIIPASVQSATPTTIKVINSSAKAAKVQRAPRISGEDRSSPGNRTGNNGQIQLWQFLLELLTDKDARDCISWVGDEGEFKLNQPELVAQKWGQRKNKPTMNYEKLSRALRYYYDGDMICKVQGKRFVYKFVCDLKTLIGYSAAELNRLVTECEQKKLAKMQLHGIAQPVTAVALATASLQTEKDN
Procedure, shortened: as §1

ERG = target: T3, ERG (Homo sapiens, UniProt P11308 1-479)
T3 sequence: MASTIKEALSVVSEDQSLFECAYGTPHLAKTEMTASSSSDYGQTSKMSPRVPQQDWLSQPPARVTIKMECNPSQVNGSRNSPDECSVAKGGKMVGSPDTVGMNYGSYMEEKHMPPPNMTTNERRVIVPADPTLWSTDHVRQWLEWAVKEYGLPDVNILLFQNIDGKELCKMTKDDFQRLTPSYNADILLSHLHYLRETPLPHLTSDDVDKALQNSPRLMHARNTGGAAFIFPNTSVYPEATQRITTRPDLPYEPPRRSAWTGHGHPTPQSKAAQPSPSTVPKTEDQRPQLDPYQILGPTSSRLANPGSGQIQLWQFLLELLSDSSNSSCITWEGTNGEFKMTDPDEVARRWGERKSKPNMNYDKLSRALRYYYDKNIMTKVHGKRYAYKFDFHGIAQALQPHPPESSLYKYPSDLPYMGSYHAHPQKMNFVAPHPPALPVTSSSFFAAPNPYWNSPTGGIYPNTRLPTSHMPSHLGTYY
Procedure, shortened: as §1

ELF1 = ELF1 (Homo sapiens, UniProt P32519 1-619)
ELF1, sequence (P32519 whole entry): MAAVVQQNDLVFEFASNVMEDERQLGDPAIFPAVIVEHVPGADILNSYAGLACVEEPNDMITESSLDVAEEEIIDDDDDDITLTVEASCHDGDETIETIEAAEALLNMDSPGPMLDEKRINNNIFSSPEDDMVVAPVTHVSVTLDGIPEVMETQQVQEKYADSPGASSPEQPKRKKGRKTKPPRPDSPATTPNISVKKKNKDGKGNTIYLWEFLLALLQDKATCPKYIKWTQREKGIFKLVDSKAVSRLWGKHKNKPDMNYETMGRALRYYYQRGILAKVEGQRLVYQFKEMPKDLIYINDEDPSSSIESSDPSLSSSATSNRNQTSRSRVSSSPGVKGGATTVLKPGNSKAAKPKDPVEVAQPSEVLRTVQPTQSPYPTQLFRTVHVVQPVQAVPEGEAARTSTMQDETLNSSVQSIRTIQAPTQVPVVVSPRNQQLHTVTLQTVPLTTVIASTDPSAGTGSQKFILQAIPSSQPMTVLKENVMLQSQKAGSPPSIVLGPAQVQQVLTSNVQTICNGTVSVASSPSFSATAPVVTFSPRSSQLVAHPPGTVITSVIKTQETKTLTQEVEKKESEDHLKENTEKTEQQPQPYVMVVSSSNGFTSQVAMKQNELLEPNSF
Procedure, shortened: as §1

EHF = target: T4, EHF (Homo sapiens, UniProt Q9NZC4 1-300)
T4 sequence: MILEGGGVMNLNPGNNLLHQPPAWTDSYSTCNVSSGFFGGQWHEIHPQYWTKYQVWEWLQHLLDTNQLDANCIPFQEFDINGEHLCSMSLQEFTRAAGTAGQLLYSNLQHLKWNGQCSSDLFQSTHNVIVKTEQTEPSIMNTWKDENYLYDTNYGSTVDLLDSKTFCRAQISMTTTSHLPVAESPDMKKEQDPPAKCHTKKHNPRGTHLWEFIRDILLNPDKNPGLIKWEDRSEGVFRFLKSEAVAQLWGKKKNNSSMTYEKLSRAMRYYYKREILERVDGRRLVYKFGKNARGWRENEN
Procedure, shortened: as §1

SPIB = SPIB (Homo sapiens, UniProt Q01892 1-262)
SPIB, sequence (Q01892 whole entry): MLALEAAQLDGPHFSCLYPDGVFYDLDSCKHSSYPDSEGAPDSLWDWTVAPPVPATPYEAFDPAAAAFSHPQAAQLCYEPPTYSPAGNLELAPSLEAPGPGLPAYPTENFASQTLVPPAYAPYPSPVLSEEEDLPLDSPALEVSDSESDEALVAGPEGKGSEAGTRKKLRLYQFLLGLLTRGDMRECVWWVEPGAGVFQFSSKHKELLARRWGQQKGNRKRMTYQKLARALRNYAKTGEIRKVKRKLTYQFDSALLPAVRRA
Procedure, shortened: as §1

ELK3 = target: T5, ELK3 (Homo sapiens, UniProt P41970 1-407)
T5 sequence: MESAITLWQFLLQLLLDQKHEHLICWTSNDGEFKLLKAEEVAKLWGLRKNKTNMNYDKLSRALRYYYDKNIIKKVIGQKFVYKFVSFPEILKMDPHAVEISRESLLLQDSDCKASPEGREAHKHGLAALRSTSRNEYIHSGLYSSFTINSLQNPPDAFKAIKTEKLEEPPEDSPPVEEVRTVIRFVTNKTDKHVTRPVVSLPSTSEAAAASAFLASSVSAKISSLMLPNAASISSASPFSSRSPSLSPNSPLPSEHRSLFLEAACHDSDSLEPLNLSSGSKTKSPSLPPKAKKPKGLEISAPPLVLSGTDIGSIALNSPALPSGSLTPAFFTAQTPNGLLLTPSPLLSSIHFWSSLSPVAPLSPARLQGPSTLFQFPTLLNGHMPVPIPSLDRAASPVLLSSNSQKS
Procedure, shortened: as §1

FEV = target: T6, FEV (Homo sapiens, UniProt Q99581 1-238)
T6 sequence: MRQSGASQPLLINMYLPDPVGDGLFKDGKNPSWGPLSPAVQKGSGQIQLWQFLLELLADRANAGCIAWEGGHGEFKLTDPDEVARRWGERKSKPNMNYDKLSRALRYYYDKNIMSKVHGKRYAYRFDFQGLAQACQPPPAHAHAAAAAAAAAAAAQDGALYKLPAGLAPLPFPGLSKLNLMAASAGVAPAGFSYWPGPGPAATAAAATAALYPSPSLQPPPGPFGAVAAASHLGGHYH
Procedure, shortened: as §1

ETV5 = ETV5 (Homo sapiens, UniProt P41161 1-510)
ETV5, sequence (P41161 whole entry): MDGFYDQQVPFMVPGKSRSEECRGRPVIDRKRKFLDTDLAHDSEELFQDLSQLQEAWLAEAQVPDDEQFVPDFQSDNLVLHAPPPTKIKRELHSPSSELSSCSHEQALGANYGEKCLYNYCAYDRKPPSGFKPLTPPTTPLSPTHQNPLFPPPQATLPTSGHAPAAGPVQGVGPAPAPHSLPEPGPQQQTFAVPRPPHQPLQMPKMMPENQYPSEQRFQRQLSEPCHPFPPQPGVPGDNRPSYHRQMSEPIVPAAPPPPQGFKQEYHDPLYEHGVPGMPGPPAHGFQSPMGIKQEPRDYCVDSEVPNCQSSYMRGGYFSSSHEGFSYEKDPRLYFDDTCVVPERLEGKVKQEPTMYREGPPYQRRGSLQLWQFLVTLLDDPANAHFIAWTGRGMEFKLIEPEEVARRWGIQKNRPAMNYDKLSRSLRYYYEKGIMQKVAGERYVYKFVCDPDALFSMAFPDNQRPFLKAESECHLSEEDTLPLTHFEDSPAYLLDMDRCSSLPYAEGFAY
Procedure, shortened: as §1

CAGCCC
binding signal (ELK1): 1.16 fold enrichment (6-mer frequency, TF over GST control)
binding signal (GABPA): 1.06 fold enrichment (6-mer frequency, TF over GST control)
binding signal (ERG): 1.18 fold enrichment (6-mer frequency, TF over GST control)
binding signal (ELF1): 1.09 fold enrichment (6-mer frequency, TF over GST control)
binding signal (EHF): 1.16 fold enrichment (6-mer frequency, TF over GST control)
binding signal (SPIB): 1.09 fold enrichment (6-mer frequency, TF over GST control)
binding signal (ELK3): 1.11 fold enrichment (6-mer frequency, TF over GST control)
binding signal (FEV): 1.13 fold enrichment (6-mer frequency, TF over GST control)
binding signal (ETV5): 1.07 fold enrichment (6-mer frequency, TF over GST control)

Source: paper PMC7862700, “An all-to-all approach to the identification of sequence-specific readers for epigenetic DNA modifications on cytosine”
